# Results reported in PubChem BioAssay (Tox21).
# “And” between values parts separate entries of the source, which are not always exact repeats. Identical values can stand only once. Records with an inconclusive call do not appear. Where a call stands in place of a potency, no number is given. More than one record can exist for a structure, and the calls need not agree. The source made the active and inactive calls. Unless noted, calls follow the shape of the dose curve; as a rule, active = well fitted curve in the direction sought with a large enough effect in the repeat runs; inconclusive = weak or mixed curves; inactive = no such curve, though single readings can be large; an effect the other way counts as inactive or inconclusive.
# How the values were obtained:
# [1] = molecular target: Luciferin 4-monooxygenase (Photinus pyralis) (UniProt P08659); test: qHTS assay to identify small molecule inhibitors of firefly luciferase (AID 1224835); also: nearly all actives have a fitted effect of over 25% in size; also: potency is read from the fitted curve at half-maximal effect
# Sequence of Luciferin 4-monooxygenase (Photinus pyralis) (P08659 whole entry, looked up): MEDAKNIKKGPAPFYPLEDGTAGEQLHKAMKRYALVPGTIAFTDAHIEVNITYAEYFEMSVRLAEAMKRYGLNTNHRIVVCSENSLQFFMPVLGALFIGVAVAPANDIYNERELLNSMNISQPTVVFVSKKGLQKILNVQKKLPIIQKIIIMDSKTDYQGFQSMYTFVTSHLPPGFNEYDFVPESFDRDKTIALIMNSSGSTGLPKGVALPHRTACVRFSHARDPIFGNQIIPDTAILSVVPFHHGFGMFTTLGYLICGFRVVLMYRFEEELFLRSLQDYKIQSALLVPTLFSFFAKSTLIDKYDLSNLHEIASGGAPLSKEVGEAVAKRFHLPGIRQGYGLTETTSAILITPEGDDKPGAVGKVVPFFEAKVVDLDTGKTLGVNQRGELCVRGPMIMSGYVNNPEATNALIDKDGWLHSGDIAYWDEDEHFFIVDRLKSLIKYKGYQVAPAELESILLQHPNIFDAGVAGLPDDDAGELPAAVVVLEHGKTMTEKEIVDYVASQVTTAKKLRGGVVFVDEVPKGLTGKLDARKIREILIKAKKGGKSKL
# Summary of the method: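 Quantitative HTS format; KM concentrations of both substrates. Purified P. pyralis FLuc activity quantified from luminescence images.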
# [2] = qHTS assay to identify small molecule agonists of the constitutive androstane receptor (CAR) signaling pathway - cell viability counter screen (AID 1224836); also: nearly all actives have a fitted effect of over 45% in size; also: potency is read from the fitted curve at half-maximal effect
# Summary of the method: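 Using CellTiter-Fluor, viability of HepG2 cells harbouring hCAR and CYP2B6-2.2kb was measured following 23 h incubation with a 15-concentration compound series plus PK11195 (0.75 uM final).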
# [3] = qHTS assay to identify small molecule antagonists of the constitutive androstane receptor (CAR) signaling pathway - cell viability counter screen (AID 1224837); also: nearly all actives have a fitted effect of over 45% in size; also: potency is read from the fitted curve at half-maximal effect
# Summary of the method: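 To flag cytotoxic false antagonists, HepG2 hCAR/CYP2B6-2.2kb cells were treated 23 hr with 15-concentration compound series and 50 nM CITCO at 37 C/5% CO2; CellTiter-Fluor fluorescence was the measured end point.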
# [4] = molecular target: Nuclear receptor subfamily 1 group I member 3 (Homo sapiens) (UniProt Q14994); test: qHTS assay to identify small molecule antagonists of the constitutive androstane receptor (CAR) signaling pathway (AID 1224838);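 also: HepG2 cells stably expressing hCAR with CYP2B6 luciferase reporter stimulated by CITCO; nearly all actives have a fitted effect of over 40% in size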; also: potency is read from the fitted curve at half-maximal effect
# Sequence of Nuclear receptor subfamily 1 group I member 3 (Homo sapiens) (Q14994 whole entry, looked up): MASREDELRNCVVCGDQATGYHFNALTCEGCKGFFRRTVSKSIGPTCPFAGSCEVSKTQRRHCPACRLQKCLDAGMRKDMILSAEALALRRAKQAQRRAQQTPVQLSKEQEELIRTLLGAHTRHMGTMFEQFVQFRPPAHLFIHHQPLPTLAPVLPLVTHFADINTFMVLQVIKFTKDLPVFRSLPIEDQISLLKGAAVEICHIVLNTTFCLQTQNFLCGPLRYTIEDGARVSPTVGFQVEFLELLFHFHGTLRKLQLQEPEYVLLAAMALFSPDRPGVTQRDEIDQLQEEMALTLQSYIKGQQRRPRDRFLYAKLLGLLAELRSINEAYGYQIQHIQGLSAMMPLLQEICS
# Summary of the method: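 Human hepatoma HepG2 cells expressing hCAR and a CYP2B6 promoter (2.2 kb) luciferase construct; compound titration (15 points) with 50 nM CITCO final, 24 h at 37 C/5% CO2; luminescence via ONE-Glo after 30 min at room temperature.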
# [5] = molecular target: Nuclear receptor subfamily 1 group I member 3 (Homo sapiens) (UniProt Q14994); test: qHTS assay to identify small molecule agonists of the constitutive androstane receptor (CAR) signaling pathway (AID 1224839); also: nearly all actives have a fitted effect of over 15% in size; also: potency is read from the fitted curve at half-maximal effect;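 as to activation: HepG2 cells stably carrying human CAR and a CYP2B6 luciferase reporter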
# Summary of the method: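 Double-stable HepG2 cells (hCAR, CYP2B6-2.2kb) seeded 4 h before compound addition. Exposure 24 h with 0.75 uM PK11195 final. Luciferase detected by ONE-Glo.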
# [6] = qHTS assay to identify small molecule antagonists of the estrogen related receptor signaling pathway with the pleiotropic PPARgamma coactivator (PGC) from Tox21 10K library - cell viability counter screen (AID 1224840; active = well fitted cell-killing curve with a large enough effect in the repeat runs, not every such curve was filed as active; also: nearly all actives have a fitted effect of over 40% in size; also: potency is read from the fitted curve at half-maximal effect)
# Summary of the method: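 Seeded PGC/ERR cells (2,000/well, 6 h, 37 C/5% CO2) get compound by pin tool; 17.5 h incubation at 37 C; CellTiter-Fluor added, 30 min, fluorescence measured.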
# [7] = qHTS assay to identify small molecule antagonists of the estrogen related receptor signaling pathway with the pleiotropic PPARgamma coactivator (PGC) from Tox21 10K library (AID 1224841; call rule not given here; also: actives are mostly falling curves and most rising ones were filed inactive; nearly all actives have a fitted effect of over 50% in size; also: potency is read from the fitted curve at half-maximal effect)
# Summary of the method: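 Test chemicals dissolved in DMSO were applied to pre-incubated (6 h) PGC/ERR cells at 2,000 cells/well for an 18 h, 37 C treatment; reporter luminescence was then read using One-Glo.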
# [8] = qHTS assay to identify small molecule agonists of the estrogen related receptor signaling pathway with the pleiotropic PPARgamma coactivator (PGC) from Tox21 10K library (AID 1224842); also: nearly all actives have a fitted effect of over 15% in size; also: potency is read from the fitted curve at half-maximal effect
# Summary of the method: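 PGC/ERR reporter cells (NTP line) were seeded 2,000 per well, rested 6 h at 37 C/5% CO2, then pin-dosed with compounds in DMSO for 18 h at 37 C; luciferase read by One-Glo luminescence after 30 min at room temperature.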
# [9] = molecular target: Thyrotropin receptor (Homo sapiens) (UniProt P16473); test: qHTS assay to identify small molecule agonists of the thyroid stimulating hormone receptor (TSHR) signaling pathway (AID 1224843; calls by dose curve; also: nearly all actives have a fitted effect of over 45% in size)
# Sequence of Thyrotropin receptor (Homo sapiens) (P16473 whole entry, looked up): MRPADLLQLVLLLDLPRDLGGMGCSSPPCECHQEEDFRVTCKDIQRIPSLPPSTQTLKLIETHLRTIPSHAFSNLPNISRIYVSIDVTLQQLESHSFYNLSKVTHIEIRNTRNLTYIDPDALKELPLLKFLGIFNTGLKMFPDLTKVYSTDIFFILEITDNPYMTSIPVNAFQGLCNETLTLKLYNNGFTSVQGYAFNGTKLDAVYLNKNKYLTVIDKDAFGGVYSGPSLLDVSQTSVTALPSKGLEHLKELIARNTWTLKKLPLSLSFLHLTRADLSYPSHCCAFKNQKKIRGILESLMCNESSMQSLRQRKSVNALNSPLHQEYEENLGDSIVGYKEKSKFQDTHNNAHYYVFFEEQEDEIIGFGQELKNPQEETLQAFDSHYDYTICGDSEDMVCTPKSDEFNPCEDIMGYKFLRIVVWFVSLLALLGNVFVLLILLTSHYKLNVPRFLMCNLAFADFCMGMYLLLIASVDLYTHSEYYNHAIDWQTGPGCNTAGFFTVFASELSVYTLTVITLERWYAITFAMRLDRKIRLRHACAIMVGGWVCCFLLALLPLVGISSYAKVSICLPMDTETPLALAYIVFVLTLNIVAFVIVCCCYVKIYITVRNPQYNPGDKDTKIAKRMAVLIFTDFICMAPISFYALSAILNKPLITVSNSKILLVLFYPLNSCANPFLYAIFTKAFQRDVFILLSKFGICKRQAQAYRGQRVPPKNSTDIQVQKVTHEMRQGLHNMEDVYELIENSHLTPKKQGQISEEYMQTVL
# Summary of the method: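 Using 15 concentrations per compound in triplicate, cAMP production was monitored in TSHR-HEK293 cells after 30 min compound incubation at RT; HTRF reagents followed, with fluorescence intensity recorded after 1 h.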
# [10] = qHTS assay to identify small molecule agonists of the hypoxia (HIF-1) signaling pathway - cell viability counter screen (AID 1224844; calls by dose curve; also: nearly all actives have a fitted effect of over 50% in size; also: potency is read from the fitted curve at half-maximal effect)
# Summary of the method: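 HRE-bla ME-180; 0.5% dFBS; cpd 17 h, 37C, 5% CO2; CellTiter-Glo lum., 30 min RT, post-FRET read, same wells.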
# [11] = qHTS assay to identify small molecule agonists of H2AX (AID 1224845; active = well fitted activation curve with a large enough effect in the signal ratio in the repeat runs, not every such curve was filed as active; the % refers to the signal ratio)
# Summary of the method: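 Wild-type CHO-K1 cells plated overnight, then exposed 3 hr at 37C to compounds at 15 concentrations (0.76% DMSO). Lysed, then HTRF anti-pH2AX(S139)-cryptate/anti-H2AX-d2 detection after 24 hr at room temperature; emissions 665 and 620 nm.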
# [12] = qHTS assay to identify small molecule agonists of the hypoxia (HIF-1) signaling pathway (AID 1224846; active = well fitted activation curve with a large enough effect in the signal ratio in the repeat runs, not every such curve was filed as active; the % refers to the signal ratio)
# Summary of the method: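 Reporter induction in HRE-bla ME-180 cells is taken as agonism: cells sit 5 hrs after plating, receive compounds or DMSO only, incubate 17 hrs at 37C under 5% CO2, and are loaded with CCF4-AM for beta-lactamase FRET measurement.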
# [13] = qHTS assay to identify small molecule agonists of H2AX - cell viability counter screen (AID 1224847; calls by dose curve; also: nearly all actives have a fitted effect of over 30% in size; also: potency is read from the fitted curve at half-maximal effect)
# Summary of the method: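 Quantitative HTS viability measurement: CHO-K1 wild-type cells in serum (10% FBS) medium, short 3 hr drug exposure at 37C with 0.76% DMSO, CellTiter-Glo luminescent detection.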
# [14] = qHTS assay to identify small molecule antagonists of the estrogen related receptor (ERR) signaling pathway from Tox21 library (AID 1224848); also: nearly all actives have a fitted effect of over 50% in size; also: potency is read from the fitted curve at half-maximal effect
# Summary of the method: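 Tox21 10K compounds in DMSO tested for ERR pathway antagonism in NTP's ERR cell line; 18 h, 37 C exposure; ONE-Glo luminescence.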
# [15] = qHTS assay to identify small molecule agonists of the estrogen related receptor (ERR) signaling pathway from Tox21 library (AID 1224849; calls by dose curve; also: nearly all actives have a fitted effect of over 15% in size); details: ERR reporter cell line, ONE-Glo luciferase, 18 h; at 92.4 µM (top of the series) unless noted
# Summary of the method: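 Tox21 compounds tested for ERR agonism in an NTP reporter cell line: 18 h treatment at 37 C, then ONE-Glo luminescence.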
# [16] = qHTS RealTime-Glo MT Cell Viability Assay in HepG2 cells - 24 hour (AID 1224867); also: nearly all actives have a fitted effect of over 50% in size; also: potency is read from the fitted curve at half-maximal effect
# Summary of the method: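 qHTS, HepG2, 600 cells/well, RealTime-Glo (NanoLuc + prosubstrate) added with cells; 5 h preincubation; DMSO compound addition; 37 C; luminescence at 0/8/16/24/32/40 h.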
# [17] = qHTS RealTime-Glo MT Cell Viability Assay in HEK293 cells - 32 hour (AID 1224868); also: nearly all actives have a fitted effect of over 50% in size; also: potency is read from the fitted curve at half-maximal effect
# Summary of the method: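 Assay medium contained NanoLuc luciferase plus cell-permeant prosubstrate, added with HEK293 cells at 600 cells/well. After 5 h at 37 C/5% CO2 compounds were added; plates stayed at 37 C for 40 h with serial luminescence reads.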
# [18] = A CellTox Green Cytotoxicity Assay to monitor cytotoxicity in HEK293 cells - 0 hour (AID 1224869); also: nearly all actives have a fitted effect of over 50% in size
# Summary of the method: (§1)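 Tox21 screen in HEK293: membrane-impermeant cyanine dye fluoresces on binding dead-cell DNA; compound pinned 5 h post-seeding, plates held at 37 C, signal read repeatedly through 40 h.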
# [19] = A CellTox Green Cytotoxicity Assay to monitor cytotoxicity in HEK293 cells - 40 hour (AID 1224871); also: nearly all actives have a fitted effect of over 45% in size; also: potency is read from the fitted curve at half-maximal effect
# Summary of the method: as §1
# [20] = qHTS RealTime-Glo MT Cell Viability Assay in HepG2 cells - 40 hour (AID 1224870); also: nearly all actives have a fitted effect of over 50% in size; also: potency is read from the fitted curve at half-maximal effect
# Summary of the method: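 HepG2 cells mixed with RealTime-Glo MT reagents (NanoLuc plus cell-permeant prosubstrate) were seeded at 600 cells/well, incubated 5 h at 37 C/5% CO2, then pinned with compounds in DMSO; nonlytic luminescence tracked viability during 40 h treatment.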
SMILES,Potency [1],Potency [2],Potency [3],Potency [4],Potency [5],Potency [6],Potency [7],Potency [8],Potency [9],Potency [10],Potency [11],outcome [12],Potency [13],Potency [14],"activity change, positive = activation [15]",Potency [16],Potency [17],Potency [18],Potency [19],Potency [20]
NC(=O)c1ccccc1N,inactive,inactive,inactive,inactive,inactive,inactive,inactive,inactive,inactive,inactive,inactive,inactive,inactive,inactive,-2.02% (inactive),inactive,inactive,inactive,inactive,
CCCC(=O)OCC(COC(=O)CCC)OC(=O)CCC,inactive,inactive,inactive,inactive,inactive,inactive,inactive,inactive,,inactive,inactive,inactive,,inactive,-2.08% (inactive),inactive,inactive,inactive,inactive,
COc1cccc(OC)c1O,inactive,inactive,inactive,inactive,inactive,inactive,,,inactive,inactive,inactive,inactive,inactive,,,inactive,inactive,inactive,inactive,inactive
c1ccc(Nc2cccc3ccccc23)cc1,40.5 µM (active) and 35.6 µM (active),inactive,inactive,inactive,61.9 µM (active) and 61.1 µM (active),inactive,inactive,15.6 µM (active) and inactive,,,,,,inactive,-11.6% (active),inactive,inactive,inactive,inactive,inactive
CCCCOC(=O)C(C)CC (configuration not stated),inactive,inactive,inactive,inactive,inactive,inactive,inactive,inactive,inactive,inactive,inactive,inactive,,inactive,6.06% (inactive),inactive,inactive,,inactive,inactive
COc1cccc(CCc2ccccc2OCC(CN(C)C)OC(=O)CCC(=O)O)c1 (configuration not stated),inactive,inactive,inactive,inactive,inactive,inactive,inactive,,inactive,,inactive,inactive,inactive,inactive,-1.11% [at 42.5 µM] (inactive),inactive,,inactive,inactive,inactive
SCCCCCCCCS,inactive,inactive,inactive,inactive,inactive,inactive,,,inactive,inactive,inactive,inactive,inactive,,,inactive,inactive,inactive,inactive,inactive
CC1(C)COCN1,inactive,inactive,inactive,inactive,inactive,inactive,inactive,,inactive,inactive,inactive,inactive,,inactive,5.19% (inactive),inactive,inactive,,,
CCNc1nc(NC(C)CC)nc(OC)n1 (configuration not stated),inactive,inactive,inactive,inactive,inactive,inactive,inactive,,inactive,inactive,inactive,inactive,inactive,inactive,10.4% (inactive),inactive,inactive,inactive,inactive,inactive
CCCCCCOc1cc(C)c(O)c(C)c1C,inactive,inactive,inactive,inactive,49.2 µM (active),55.1 µM (active),inactive,inactive,,,,,102 µM (active),61.9 µM (active),-42.5% (inactive),,15.7 µM (active),inactive,44.2 µM (active),
Cc1cnccn1,inactive,inactive,inactive,inactive,inactive,inactive,,inactive,,inactive,inactive,inactive,inactive,inactive,-1.47% (inactive),,inactive,inactive,inactive,inactive
ClC/C=C\CCl,inactive,inactive,inactive,inactive,inactive,inactive,inactive,,inactive,inactive,inactive,inactive,inactive,inactive,-4.37% (inactive),inactive,inactive,inactive,inactive,
CO[Si](CCC1CCC2OC2C1)(OC)OC (configuration not stated),inactive,inactive,inactive,inactive,inactive,inactive,inactive,,inactive,inactive,inactive,inactive,inactive,inactive,0.732% (inactive),inactive,inactive,inactive,inactive,
C/C=C/C(=O)Oc1c(CCCCCC(C)C)cc([N+](=O)[O-])cc1[N+](=O)[O-],inactive,19.3 µM (active),21.7 µM (active),30.6 µM (active),inactive,27.3 µM (active),6.86 µM (active),inactive,inactive,17.4 µM (active),,,50.5 µM (active),6.11 µM (active),-62.8% (inactive),21.9 µM (active),15.5 µM (active),inactive,38.9 µM (active),43.6 µM (active)
